This note sets out measurements from PubChem BioAssay (EPA / NIEHS).

Inconclusive results are not listed. Active and inactive are the calls of the source. Rule for the calls: active = hit-call score of the fitted dose curve at least 0.9, where 1 is the maximum; inconclusive = response in the unintended direction; inactive = score below 0.9.

The term AC50 denotes the concentration giving half of the maximal activity seen.

Sequence of human Matrix Metalloproteinase-7 (MMP7), MMP7 (gene 4316) (P09237 whole entry, looked up): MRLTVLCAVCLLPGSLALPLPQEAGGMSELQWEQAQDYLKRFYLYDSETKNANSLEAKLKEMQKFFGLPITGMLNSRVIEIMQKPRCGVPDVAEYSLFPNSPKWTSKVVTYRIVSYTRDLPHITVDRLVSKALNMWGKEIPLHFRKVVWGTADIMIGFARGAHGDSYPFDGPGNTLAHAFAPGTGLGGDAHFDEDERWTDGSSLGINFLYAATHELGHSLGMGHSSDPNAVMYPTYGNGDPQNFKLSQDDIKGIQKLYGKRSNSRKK

For the experiment, the target named is human Matrix Metalloproteinase-7 (MMP7), MMP7 (gene 4316) (UniProt P09237). As to the kind of experiment: NVS_ENZ_hMMP7: NovaScreen (NVS) Enzymatic Assay for human Matrix Metalloproteinase-7 (MMP7) (AID 2283183). The method, then:
NVS_ENZ_hMMP7 is a biochemical, single-readout assay that uses extracted gene-proteins in a cell-free assay. Measurements were taken 1 hour after chemical dosing in a 96-well plate.NVS_ENZ_hMMP7 is one of one assay component(s) measured or calculated from the NVS_ENZ_hMMP7 assay. It is designed to make measurements of enzyme activity, a form of enzyme reporter, as detected with fluorescence intensity signals by Fluorescence technology.Data from the assay component NVS_ENZ_hMMP7 was analyzed into 1 assay endpoint. This assay endpoint, NVS_ENZ_hMMP7, was analyzed in the positive analysis fitting direction relative to DMSO as the negative control and baseline of activity. Using a type of enzyme reporter, loss-of-signal activity can be used to understand changes in the enzymatic activity as they relate to the gene MMP7. Furthermore, this assay endpoint can be referred to as a primary readout, because this assay has produced multiple assay endpoints where this one serves a enzymatic activity function. To generalize the intended target to other relatable targets, this assay endpoint is annotated to the protease intended target family, where the subfamily is matrix metalloproteinase.
Binding assays used specific radioligands (tritiated, iodinated) with non-radioactive competitive displacement ligands in agonist or antagonist protocols (as indicated) and various reference compounds and inhibitors to titrate specific binding to receptors and transporters. Most enzyme assays (CYPs, kinases, phosphatases, proteases, HDACs) used recombinant protein and specific substrates (fluorescence mostly, some colorimetric and radioactive) and inhibitors, followed by a biochemical separation of substrate and product. All assays for the biochemical HTS were initially run in duplicate at a single concentration (10 uM for CYP450 assays and 25 uM for all others). Assay-chemical combinations meeting a pre-defined threshold (e.g., 30% inhibition and other criteria defined below) were then run in singleton concentration-response format with maximum concentration of 20 uM for CYPs and 50 uM for all others. Each assay was run with positive and negative controls, and concurrent controls on every plate. The follow-up (secondary) screen tested active chemical-pairs in concentration series, as well as a few additional assays not tested in the primary screen, some selected negative inactives, and several cases re-run in the concentration series for confirmatory purposes.
As to `C[C@]12CC[C@@H]3c4ccc(O)cc4C[C@@H](CCCCCCCCCS(=O)CCCC(F)(F)C(F)(F)F)[C@H]3[C@@H]1CC[C@@H]2O` (stereo not given in full), the outcome was inactive. Turning to `S=C(S)NCCNC(=S)S.[Mn+2].[S-]C([S-])=NCCN=C([S-])[S-].[Zn+2]`, the AC50 was 3.74 µM (active).

With `C=CCOC(Cn1ccnc1)c1ccc(Cl)cc1Cl` (stereo not given), the AC50 was 9.22 µM (active).

Take `CCCCC(CC)CN1C(=O)C2C3C=CC(C3)C2C1=O` (stereo not given): the outcome was inactive. Regarding `Oc1ccc(C(c2ccc(O)cc2)C(Cl)(Cl)Cl)cc1`, the call was inactive. For `CC1(C)C(C=C(Cl)Cl)C1C(=O)OCc1cccc(Oc2ccccc2)c1` (stereo not given), the molecule was called inactive. On the same count and under the same terms, with `CCCCOC(=O)[C@@H](C)Oc1ccc(Oc2ccc(C(F)(F)F)cn2)cc1` the entry was “inactive”; with `S=C([S-])NCCNC(=S)[S-].[Mn+2]`, “inactive”.

Consider `CCOC(=O)NCCOc1ccc(Oc2ccccc2)cc1`, for which the molecule was called inactive.

Regarding `CC(C)(c1ccc(O)cc1)c1ccc(O)cc1`, the result was inactive.
